Results reported in PubChem BioAssay (NCI).
This is part of a sample that, as a whole, favours compounds with a hit. Of some 83,000 tested, about 20% had one in any assay.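 Testing used 96-well plates and a 48-hour single-concentration exposure. Example: -40 means 40% of the starting cells died.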 Values without a mark were called inactive. The source made the active and inactive calls. The calls were made as follows: active = growth percent below 10; inactive = the rest.

Key:
Assay in all cases: NCI-60 one-dose screen, 48 h (100 = growth as untreated, 0 = no growth, -100 = all killed)
Details in all cases: 10 µM unless noted
SR leukemia = tested on: SR leukemia
RPMI-8226 leukemia = tested on: RPMI-8226 leukemia
OVCAR-8 ovarian = tested on: OVCAR-8 ovarian
OVCAR-5 ovarian = tested on: OVCAR-5 ovarian
OVCAR-4 ovarian = tested on: OVCAR-4 ovarian
SK-OV-3 ovarian = tested on: SK-OV-3 ovarian
IGROV1 ovarian = tested on: IGROV1 ovarian
OVCAR-3 ovarian = tested on: OVCAR-3 ovarian
HS 578T breast = tested on: HS 578T breast
NCI/ADR-RES ovarian = tested on: NCI/ADR-RES ovarian

Row | SMILES | growth (SR leukemia) | growth (RPMI-8226 leukemia) | growth (OVCAR-8 ovarian) | growth (OVCAR-5 ovarian) | growth (OVCAR-4 ovarian) | growth (SK-OV-3 ovarian) | growth (IGROV1 ovarian) | growth (OVCAR-3 ovarian) | growth (HS 578T breast) | growth (NCI/ADR-RES ovarian)
1 | CCOC(=O)c1cccc(NC2=C(Cl)C(=O)c3nc(C)ccc3C2=O)c1 | 37.1% | 53.3% | 97.8% | 104% | 53.7% | 98% | 17.3% | 46.1% | 111% | 94.6%
2 | CN1CCN(c2ccc(Nc3nc(NCCCNS(=O)(=O)c4ccc(F)cc4)c4sccc4n3)cc2)CC1 | 7.3% (active) | 12.5% | 77.3% | 86.7% | 60% | 115% | 81.6% | 97.4% | 55.6% | 87.8%
3 | CN1CCN(c2ccc(Nc3nc(NCCNC(=O)c4ccc(F)cc4)c4sccc4n3)cc2)CC1 | 0.604% (active) | 32.1% | 77.4% | 85.3% | 61.1% | 125% | 87.7% | 86.2% | 75.6% | 88.5%
4 | Oc1[nH]c2ccc(Cl)cc2c1N=Nc1nc(N=Nc2c(O)[nH]c3ccc(Cl)cc23)nc(N2CCCCC2)n1 | 24.5% | 57% | 25.9% | 38.2% | 42.2% | 94.5% | 22.9% | 76.9% | 36.2% | 101%
5 | Cc1[nH]c(C(=O)Nc2ccc(C(N)=O)cc2N2CCOC(C)C2)c(Cl)c1Cl (centres undefined) | 101% | 107% | 96.8% | 98.1% | 97.9% | 102% | 92.2% | 109% | 94.7% | 93.7%
6 | CCOP(=O)(OCC)OC[C@]12CC[C@@H](C)[C@H](C)C1C1=CC[C@@H]3[C@@]4(C)CCCNC(C)(C)[C@@H]4CC[C@@]3(C)[C@]1(C)CC2 (some centres undefined) | -57.7% (active) | -48.9% (active) | 61.2% | 70% | 34.4% | 72.7% | 0.926% (active) | 38.4% | 47.8% | 20.6%
7 | CCN(CC)S(=O)(=O)c1ccc(-c2nc(C(Cl)Cl)nc3cc(-c4ccc(F)cc4)nn23)cc1 | 30.8% | 6.42% (active) | 27.6% | 51.6% | 45.2% | 42.7% | 56.9% | 16.8% | 36.4% | 23.5%
8 | COc1ccc(C2c3[nH]c4ccc(Cl)cc4c3CCN2c2oc(CO)nc2C#N)cc1 (centres undefined) | 17.4% | 46.3% | 45.9% | 78.1% | 69.7% | 101% | 39.4% | 46.7% | 69.1% | 43%
9 | O=C(CCCCCCNC(=O)C(O)(O)C(F)(F)F)Nc1ccc(Br)cc1 | 8.58% (active) | 20.7% | 7.83% (active) | 5.89% (active) | 28.5% | -13.4% (active) | 15.7% | -12.8% (active) | 15.7% | 16.9%
10 | CC(C)(C)Nc1nc2c(OCCc3ccccc3)cccn2c1-c1cccc(Oc2ccccc2)c1 | 3.9% (active) | 4.94% (active) | 10.2% | 17.7% | 31.2% | -1.76% (active) | 34% | 24% | 13.9% | 7.94% (active)
11 | O=c1nc(Nc2ccc([N+](=O)[O-])cc2O)sc2ccccc12 | 24.2% | 3.35% (active) | 24.1% | 47.4% | 36.9% | 49.2% | 33.2% | 14% | 27.4% | 22.5%
12 | CS(=O)(=O)c1ccc(/C(=N/N=C(N)N)c2ccc(F)cc2)cc1 | 24.1% | 91.4% | 98.4% | 115% | 101% | 108% | 110% | 95.6% | 93.4% | 95.7%
13 | COC(=O)c1ccc(NC2=C(Cl)C(=O)c3nc(C)ccc3C2=O)cc1 | 22.3% | 36.9% | 70.1% | 105% | 58.5% | 125% | 41.4% | 63.6% | 71.5% | 19.7%
14 | FC(F)(F)c1cc(Br)cc(-c2cc(-c3ccc4c(c3)OCCO4)[nH]n2)c1 | 20.8% | 22.5% | 19.7% | 48.8% | 75.6% | 52.5% | 20.8% |  | 41.4% | 9.71% (active)
15 | CC(=O)c1c([Si](C)(C)C)c2cc(C#N)ccn2c1C(=O)c1ccc(Br)cc1 | 87.9% | 92.1% | 94.8% | 79% | 76.2% | 98.3% | 68.7% |  | 79.3% | 88.6%
16 | CCCCCCCCCCCC(=O)NC(C)(C)C(=O)N1CCCC1C(=O)NC(C)(C)C(=O)NC(C)(C)C(=O)N1CCCC1C(=O)NC(C)(C)C(=O)NC(C)(C)C(=O)N1CCCC1C(=O)NC(C)C(=O)NCCC(=O)NC(C)C(=O)NC(C)(C)C(=O)NC(C)(C)C(=O)NC(C)(C)C(=O)NCCC(=O)NC(C)(C)C(=O)NC(C)(C)C(=O)NC(C)(C)C(=O)NC(C)C(=O)NCCC(=O)O (centres undefined) | -61.5% (active) | -54.4% (active) | -93.4% (active) | -95.4% (active) | -94.5% (active) | -96.9% (active) | -93.8% (active) |  | -69.8% (active) | 
17 | CCOC(=O)c1ccccc1NC1=C(Cl)C(=O)c2nc(C)ccc2C1=O | 102% | 99.3% | 100% | 101% | 83.6% | 108% | 91.4% | 90.6% | 99% | 93.9%
18 | COc1cc(-c2nc(-c3ccccc3)[nH]c2-c2ccnc(NCCCNS(=O)(=O)c3ccc(C)cc3)n2)ccc1F | 89.4% | 54% | 83.8% | 119% | 108% | 148% | 95.2% | 119% | 107% | 89.8%
19 | O=C(CCl)Nc1ccc(NC(=O)c2cc(Cl)ccc2O)c(Cl)c1 | 21.3% | 49.8% | 48.6% | 121% | 83% | 90.9% | -45.3% (active) |  | 86.9% | 56.7%
20 | CC(=O)OC[C@@]12Oc3c(cccc3-c3ccc(O)c4c3O[C@]3(COC(C)=O)C(=C4O)C(=O)C[C@H](C)[C@@H]3OC(C)=O)C(O)=C1C(=O)C[C@H](C)[C@@H]2OC(C)=O | -7.02% (active) | -27.1% (active) | 15% | 27.6% | 5.47% (active) | -1.41% (active) | 26.9% | 11.6% | -13.6% (active) | 24.7%
21 | O=C1[C@@H]2Cc3c([nH]c4ccccc34)[C@H](c3ccc(Cl)cc3)N2C(=O)CN1C1CCN(Cc2ccccc2)CC1 | 4.81% (active) | 21.8% | 64.4% | 85.5% | 54.4% | 89.6% | 43.3% |  | 65.5% | 
22 | C#Cc1nc(/C=C\CCCCCCC(=O)NO)cs1 | -19.7% (active) | -1.07% (active) | 40.9% | 45.7% | 69.9% | 91.6% | -68.2% (active) |  | 64.9% | 
23 | O=C(/C=C/c1cc(Cl)ccc1Cl)Nc1ncc(Cc2ccc(Cl)cc2)s1 | 14% | 16.2% | 1.15% (active) | 23.9% | 30.4% | 35.6% | 5.94% (active) |  | 6.99% (active) | 
24 | CNC(=O)Nc1ccc(Nc2cc(-c3ccc(-n4cccn4)cc3)[nH]n2)c(C)c1 | 89% | 93.3% | 102% | 111% | 102% | 107% | 108% |  | 116% | 99.8%
25 | O=C(/C=C/c1ccccc1Cl)Nc1ncc(Cc2cc(Cl)ccc2Cl)s1 | 14.3% | 19.7% | 36.9% | 56% | 53.8% | 43.7% | 19.4% |  | 5.7% (active) | 
26 | COC(=O)c1ccc(NC2=C(Cl)C(=O)C(C)=C(C)C2=O)cc1 | 13.6% | 36.5% | 77.9% | 90.9% | 32.4% | 86.2% | 70.4% | 30.1% | 77.1% | 65.2%
27 | O=C(CCCCCCNC(=O)c1csc(Br)n1)NO | 23.9% | 2.81% (active) | 23.5% | 20.2% | 69.6% | 56.3% | 36.4% |  | 58.3% | 
